Measurements published in PubChem BioAssay AID1852 (Sanford-Burnham Center for Chemical Genomics, 2009).
Among all 2,500 compounds or so, about 1,100 (44%) were called active. The set was probably picked from earlier hits. The list shows a part of the results. Values without a mark were called inactive.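 The calls were made as follows: active = inhibition above 50% at 4 µM in the single-point screen; inactive = inhibition of 50% or less.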

Experiment: TNF-a-driven NF-kB reporter inhibitors, primary screen, selectivity assay for NOD1/NOD2 signaling inhibitor project, cell-based, HEK293T NF-kB-Luc, luminescence (AID 1852)
Conditions: TNF-a induced, 14 h, at 4 µM, active compounds read high

| Structure (SMILES) | inhibition |
| --- | --- |
| CC1CCCCC1NC(=O)NC(=O)CCl (stereo not drawn) | 68.1% (active) |
| CC(/C=C1\SC(=O)N(CCCC(=O)O)C1=O)=C\c1ccccc1 | 79.5% (active) |
| COc1ccc(NC(=O)Nc2nnc(-c3ccncc3)s2)cc1 | 30% |
| CC1CCc2nc(NC(=O)CSc3nc4ccccc4o3)sc2C1 (stereo not drawn) | 12% |
| O=C(CCC(=O)N1CCOc2ccccc21)NCc1ccccn1 | 18.7% |
| CCC(C)c1ccc(C(C)NC(=S)NC2CCCCC2)cc1 (stereo not drawn) | 21.1% |
| COc1ccc(Cc2nc3ccc(C(=O)N4CCN(C)C(C)C4)cc3o2)cc1OC (stereo not drawn) | 45.4% |
| CCN(CC)c1ccc(/C=C/c2cccc[n+]2C)c(OC)c1 | 66.8% (active) |
| Cc1ccccc1NC(=O)/C=C/c1ccc([N+](=O)[O-])s1 | 104% (active) |
| C=CCn1c(C)cc(C(=O)COc2ccc(C)nc2[N+](=O)[O-])c1C | 30% |
| Cc1noc(C)c1S(=O)(=O)N1CCCC(C(=O)NCc2ccccc2Cl)C1 (stereo not drawn) | 21.1% |
| Cc1ccc(-c2nnc(Sc3nc4ccccc4o3)c3ccccc23)cc1 | -46.1% |
| O=C(CCl)N=c1sccn1Cc1cccc2ccccc12 | 44.1% |
| O=C(Nc1ccccc1C(=O)Nc1nnc(C(F)(F)F)s1)c1ccccc1 | 51% (active) |
| CC1=Nc2ccccc2/C1=C/c1sc(=N)n(-c2nccs2)c1O | 99.2% (active) |
| Cc1ccc(NC(=O)Cc2cc(C(=O)O)c3ccccc3n2)c(C)c1 | 25.2% |
| Cc1ccc(OCC(=O)c2cc(C)n(Cc3ccco3)c2C)c([N+](=O)[O-])n1 | 65.1% (active) |
| N#Cc1ccc(C(=O)Nc2nc(-c3cccs3)c(C(=O)C(F)(F)F)s2)cc1 | 70% (active) |
| Cc1ccc(NC(=S)NC(=O)c2ccc(F)cc2)cc1S(=O)(=O)Nc1cccc(Cl)c1 | 32.5% |
| CCCNc1c(NS(=O)(=O)c2ccc(Br)cc2)c(=O)oc2ccccc12 | 11.2% |

| Structure (SMILES) | inhibition |
| --- | --- |
| O=S1(=O)Nc2c(ccc3cccnc23)-c2ccccc21 | 104% (active) |
| Cc1c(CCC(=O)O)c(=O)oc2c(C)c(OCc3ccccc3Cl)ccc12 | 17.1% |
| Cc1ccc(-c2nc(NC(=O)c3nn(C)cc3[N+](=O)[O-])sc2C)cc1 | 39.6% |
| C=C(C(=O)c1ccccc1)C(C(=C)C(=O)c1ccccc1)c1ccc(OC)cc1 | 62.5% (active) |
| CC(=O)c1c(C)n(-c2ccccc2)c2ccc(O)cc12 | 68% (active) |
| Cc1cccc(CN2CCN(C(=O)CCl)CC2)c1 | 36% |
| Cc1ccc(-c2csc(NC(=O)C3=NN(c4ccccc4)C(=O)CC3)n2)cc1 | 38.6% |
| C/C(=N\NC(=O)c1nnn(-c2nonc2N)c1CN1CCc2ccccc21)c1ccccc1O | 78.8% (active) |
| COc1ccc(NS(=O)(=O)c2ccc(-c3cnc(C4CC4)o3)cc2)cc1OC | 38.9% |
| Nc1ncnc(NCc2ccc(F)cc2)c1[N+](=O)[O-] | 60.6% (active) |
| COc1ccc(CC2(CO)CCN(CC3=Cc4cc(Cl)ccc4OC3)CC2)cc1 | 44% |
| Cc1ccc(CS(=O)(=O)c2ccc(C(=O)N3CCN(c4ccccn4)CC3)cc2[N+](=O)[O-])cc1 | 53% (active) |
| COc1cc([N+](=O)[O-])ccc1-c1ccc(/C=N/NC(=O)c2ccccc2O)o1 | 0.6% |
| Cc1cccc(NC(=O)/C=C/c2ccc([N+](=O)[O-])s2)c1 | 57.7% (active) |
| Oc1cc2c(cc1C(c1ccc(Br)cc1)N1CCCC1)OCO2 (stereo not drawn) | -3.2% |
| C=C(C)C(=O)O[C@H]1C/C(C)=C\C(=O)/C=C(\C)[C@H](O)[C@@H]2OC(=O)C(=C)[C@@H]21 | 102% (active) |
| C=CCn1nc([N+](=O)[O-])nc1Sc1cccc2cccnc12 | 95.9% (active) |
| CC(=O)c1c(C)oc2ccc(N(C(C)=O)S(=O)(=O)c3ccc(F)cc3C)cc12 | -8.7% |
| Nc1c(Cl)ncnc1N/N=C/c1ccccn1 | 109% (active) |
| CCN1/C(=C/c2ccc3cccc(C)c3[n+]2CC)Sc2ccccc21 | 61.9% (active) |

| Structure (SMILES) | inhibition |
| --- | --- |
| O=C(Nc1ccccc1C(=O)O)c1cc(S(=O)(=O)N2CCCCC2)c(Cl)cc1Cl | 61% (active) |
| COc1cccc(-n2c(CN3CCN(c4ccccc4)CC3)nc3ccc([N+](=O)[O-])cc3c2=O)c1 | -0.2% |
| Cc1cccc(C(=O)NNC2=C(C(=O)C(F)(F)F)CCC2)c1O | 93.3% (active) |
| O=C(CCCN1C(=O)/C(=C/c2cccs2)SC1=S)Nc1cccc(O)c1 | -2.9% |
| COc1ccc(-c2[nH]ncc2-c2ccc3c(c2)OCCO3)c(O)c1 | 102% (active) |
| Cc1cc(C)c(S(=O)(=O)/N=C2/C=C(Sc3ncn[nH]3)C(=O)c3ccccc32)cc1C | 75.1% (active) |
| C#CC(C)(C)NC(=O)CSc1nc2c(c(=O)n(C)c(=O)n2C)n1CCCC | 24.1% |
| COc1ccc(-c2cc(C(F)(F)F)nc(S(C)(=O)=O)n2)cc1OC | 89.3% (active) |
| c1ccc(CCCNc2ncccn2)cc1 | 19% |
| O=C(Nc1ccccc1Cl)/C(Cl)=C(\Cl)S(=O)c1ccccc1 (stereo not drawn) | 107% (active) |
| O=C(Nc1ccc(S(=O)(=O)N2CCCC2)cc1)c1ccc(Br)o1 | 6% |
| CCOC(=O)CSc1n[nH]c(NC(=O)CC)n1 | -7.7% |
| COc1ccc(-n2c(Cc3cccn3C)nnc2SCC(=O)Nc2ccc(F)cc2)cc1 | -4% |
| O=C(Cc1ccc(Cl)cc1Cl)Nc1ccncc1Cl | 50% (active) |
| Cc1oc2c(C)c3oc(=O)c(CCC(=O)O)c(C)c3cc2c1-c1ccccc1 | 47% |
| CN(C)S(=O)(=O)N1CCC(Oc2cccc(C(=O)NC3CCCCCC3)c2)CC1 | 54% (active) |
| Cc1ccc(NS(=O)(=O)c2sc3ccc(Cl)cc3c2C)cc1 | 9.4% |
| COc1c(C)cc(C(=O)C2CCCN(C(=O)CCc3scnc3C)C2)cc1C (stereo not drawn) | 27.3% |
